Out of some 340,000 compounds screened, about 1,000 (0.29%) were called active. Cut-off read from the data, not from the text of the source: inconclusive = inhibition above about 27% without an active follow-up result; inactive = below that. A selection follows. Measured potencies and affinities stand elsewhere.
Test: NS1A inhibition, H1N1 influenza, cell based functional assay (AID 504329)
Conditions: percent inhibition, at 12.5 µM, hits give high values
In the case of `COc1ccc(C(=O)NNC(=O)c2ccccn2)cc1`, the inhibition is reported as -9.69% (inactive).
For `S=C(NCc1ccccn1)Nc1ccc(Cl)c(Cl)c1`, the inhibition was 1.31% (inactive).
With `COCCCNC(=S)NNC(=O)c1csc(C)n1` the inhibition was -15.3% (inactive).
In the case of `COCCCNC(=S)NNC(=O)c1cccnc1`, the inhibition is reported as -5.08% (inactive).
For `CC(C)C(=O)NNC(=O)c1ccccn1`, the inhibition was -2.86% (inactive).
With `Cc1cccc(NC(=O)NNC(=O)c2ccccn2)c1` the inhibition was 0.66% (inactive).
With `COC(=O)c1nc2n(n1)C(c1ccc(OC)c(OC)c1)C(C(=O)OC1CCCCC1)=C(C)N2` (configuration not stated) the inhibition was 1.19% (inactive).
In the case of `Cc1nnc(NC2CCCCC2)[nH]c1=O`, the inhibition is reported as -4.74% (inactive).
In the case of `COc1ccc(NS(=O)(=O)c2ccc(C(=O)N3CCN(Cc4ccccc4)CC3)cc2)cc1`, the inhibition is reported as 11.9% (inactive).
In the case of `Cc1onc(-c2c(F)cccc2Cl)c1C(=O)c1ccccc1`, the inhibition is reported as 20% (inactive).
In the case of `O=C(NCC(c1ccco1)N1CCc2ccccc2C1)c1cccc([N+](=O)[O-])c1` (configuration not stated), the inhibition is reported as -12.3% (inactive).
In the case of `Cn1c(=O)c2c(nc(NCc3ccccc3)n2C)n(C)c1=O`, the inhibition is reported as 1.83% (inactive).
In the case of `COc1ccccc1/C=C1\C(=O)NC(=S)N(c2ccccc2)C1=O`, the inhibition is reported as -27.6% (inactive).
With `O=C(Nc1csnn1)OCc1ccccc1` the inhibition was -22.9% (inactive).
In the case of `Cc1[nH]c2ccccc2c1/C=N/n1cnnc1`, the inhibition is reported as -3.32% (inactive).
With `Cc1[nH]c2ccccc2c1/C=N/O` the inhibition was -0.17% (inactive).
In the case of `O=C(c1cccc(S(=O)(=O)N2CCOCC2)c1)N(Cc1ccco1)Cc1cccs1`, the inhibition is reported as 4.9% (inactive).
With `Oc1ccccc1C=Nc1cccc2ccccc12` the inhibition was -4.35% (inactive).
In the case of `Oc1ccccc1C=Nc1ccccc1-c1nc2ccccc2[nH]1`, the inhibition is reported as 41.1% (inactive).
With `Cc1ccc(Nc2cc(C)nc3c(C)cccc23)cc1` the inhibition was -2.9% (inactive).
With `O=S(=O)(NCc1cc(-c2ccccc2Cl)no1)c1ccc(Cl)cc1` the inhibition was 0.63% (inactive).
In the case of `COc1ccc(CNc2nc3nc(C)cc(C)n3n2)cc1`, the inhibition is reported as 1.24% (inactive).
For `CSc1ncccc1C(=O)Nc1cccc(S(=O)(=O)N2CCCC2)c1`, the inhibition was -2.85% (inactive).
In the case of `O=C(COC(=O)c1ccccc1O)NNC(=O)c1ccc(Br)cc1`, the inhibition is reported as 7.27% (inactive).
In the case of `O=C(C1CCN(Cc2nc(Cc3cccc(F)c3)no2)CC1)N1CCOCC1`, the inhibition is reported as 7.26% (inactive).
With `Cc1nnc2sc(SCC(=O)Nc3ccc(Br)cc3)nn2c1=O` the inhibition was 24.3% (inactive).
With `Cc1nnc2sc(SCc3cccc(Cl)c3)nn2c1=O` the inhibition was 2.99% (inactive).
With `Cc1ccc(NC(=O)CSc2nn3c(=O)c(C)nnc3s2)cc1Cl` the inhibition was 12.2% (inactive).
With `Cc1nnc2sc(SCc3ccc(Cl)cc3)nn2c1=O` the inhibition was -5.29% (inactive).
In the case of `Cc1nnc2sc(SCC(=O)Nc3nccs3)nn2c1=O`, the inhibition is reported as -3.22% (inactive).
With `Cc1cccc(CSc2nn3c(=O)c(C)nnc3s2)c1` the inhibition was -3.29% (inactive).
For `C=CC(C)(C)c1c(O)c(CC=C(C)C)c(O)c2c(=O)c3ccc(O)c(O)c3oc12`, the inhibition was 4.4% (inactive).
With `O=C(Cc1cccc(C(F)(F)F)c1)OCC(=O)N1CCN(S(=O)(=O)c2ccc(Cl)cc2)CC1` the inhibition was -3.3% (inactive).
For `CCOc1ccc(NC(=O)C2CCCN2C(=O)NC2CCCCC2)cc1` (configuration not stated), the inhibition was 3.03% (inactive).
With `Cc1ccc2cc(CCNC(=O)C3CCCC3)c(=O)[nH]c2c1` the inhibition was 9.32% (inactive).
With `CCC(C)(C)NC(=O)C(c1ccc(OC)cc1)N(C(=O)CCC(=O)Nc1cc(C)on1)c1ccc2c(c1)OCCO2` (configuration not stated) the inhibition was -4.61% (inactive).
In the case of `CNC(=O)c1[nH]cnc1C(=O)Nc1cccc(C)c1`, the inhibition is reported as -8.44% (inactive).
For `COc1ccc(OCC(=O)Nc2ccc3c(c2)nc(CCn2ccccc2=O)n3C)cc1`, the inhibition was 5.24% (inactive).
In the case of `CN1CCN(C(=O)c2ccc3ccccc3c2)CC1`, the inhibition is reported as -18.4% (inactive).
With `CC(C)(C)c1ccc(C(=O)N2CCNCC2)cc1` the inhibition was -7.49% (inactive).
In the case of `CN1CCN(C(=O)c2ccc3nc(-c4ccccc4)c(-c4ccccc4)nc3c2)CC1`, the inhibition is reported as -4.76% (inactive).
For `O=C(c1ccc(-c2ccccc2)cc1)N1CCN(c2ncccn2)CC1`, the inhibition was 20.6% (inactive).
For `Cc1cc(N2CCN(C)CC2)nc(-c2ccccc2O)n1`, the inhibition was 8.33% (inactive).
In the case of `Oc1cc(-c2ccc(N3CCCCC3)nc2)cc2cccnc12`, the inhibition is reported as -0.13% (inactive).
With `Cc1[nH]c2ccccc2c1C(=O)C(=O)N1CC(C)OC(C)C1` (configuration not stated) the inhibition was -0.55% (inactive).
With `COc1ccc(NC(=O)CN(C)C(=O)C2CSC3(C)CCC(=O)N23)cc1` (configuration not stated) the inhibition was -5.66% (inactive).
In the case of `O=C(CCNC(=O)N1CC(=O)Nc2ccccc21)Nc1ccc(Cl)cc1`, the inhibition is reported as -4.42% (inactive).
In the case of `Cc1cc(C(=O)NN)c2cc(Br)ccc2n1`, the inhibition is reported as -10.8% (inactive).
For `O=C(c1ccc(F)cc1F)N1CCC(N2CCC(C(=O)N3CCOCC3)CC2)CC1`, the inhibition was 4.56% (inactive).
With `CCOC(=O)C(=O)Nc1ccccc1C(=O)NCc1ccccc1` the inhibition was -18.5% (inactive).
For `CC(C)Cn1cnc2c(c1=N)C(c1ccccc1)C1=C(CC(C)(C)CC1=O)O2` (configuration not stated), the inhibition was 0.81% (inactive).
With `COc1ccc(C2C(C(=O)c3ccccc3)N3c4ccccc4C=CC3C2[N+](=O)[O-])cc1` (configuration not stated) the inhibition was -12.1% (inactive).
In the case of `O=C(c1ccco1)[C@@H]1[C@@H]2C(=O)N(c3ccc(F)cc3)C(=O)[C@@H]2[C@H]2C=Cc3ccccc3N21`, the inhibition is reported as 0.66% (inactive).
In the case of `Cc1cc(C)cc(N2C(=O)CCN(Cc3ccccc3)C2=O)c1`, the inhibition is reported as 0.48% (inactive).
For `Cc1c(N=C/C=C2\N(C)c3ccccc3C2(C)C)c(=O)n(-c2ccccc2)n1C`, the inhibition was 1.39% (inactive).
With `CC1=NN(c2ccccc2)C(=O)/C1=C/C=C/C=C/N(C)C` the inhibition was 22.1% (inactive).
For `CC1=NN(c2ccccc2)C(=O)/C1=C/c1ccc(Cl)cc1`, the inhibition was 4.56% (inactive).
For `CC1=NN(c2ccccc2)C(=O)/C1=C/N(C)C`, the inhibition was 12.1% (inactive).
In the case of `CC1=NN(c2ccccc2)C(=O)/C1=C/c1cccs1`, the inhibition is reported as 24.1% (inactive).
For `CC1=NN(c2ccccc2)C(=O)/C1=C/C=C/c1ccccc1`, the inhibition was 9.01% (inactive).
For `CC1=NN(c2ccccc2)C(=O)/C1=C/c1cccc(C)c1`, the inhibition was -0.71% (inactive).
For `CC1=NN(c2ccccc2)C(=O)/C1=C\C=C1\N(C)c2ccccc2C1(C)C`, the inhibition was 25.6% (inactive).
For `CC(=O)Nc1cc(C)c2nc(NC(C)=O)sc2c1`, the inhibition was 8.68% (inactive).
With `Cc1cc(C)c2nc(N3CCCC(C(=O)NC4CCCC4)C3)sc2c1` (configuration not stated) the inhibition was 1.03% (inactive).
For `CN(CC(=O)Nc1c(Cl)cccc1Cl)C(=O)CCC1CCCC1`, the inhibition was -7.47% (inactive).
For `CCOc1ccc(OCCC(=O)OCC(=O)NCc2ccccc2)cc1`, the inhibition was 4.79% (inactive).
With `Cc1nc2ccccc2c2oc(C(=O)N3CCc4ccccc4C3)cc12` the inhibition was 14.6% (inactive).
For `COc1ccccc1C(=O)NC(=O)COC(=O)c1ccc(Cl)cc1[N+](=O)[O-]`, the inhibition was 11.3% (inactive).
For `O=C(N/N=C\C=C\c1ccc2c(c1)OCO2)C1COc2ccccc2O1` (configuration not stated), the inhibition was -2.03% (inactive).
With `COC(=O)CC1=NN(c2ccccc2)C(=O)/C1=C\c1ccc(OC)cc1` the inhibition was 3.36% (inactive).
In the case of `O=C1NC(=O)N(c2ccccc2)C(=O)/C1=C/C=C/c1ccco1`, the inhibition is reported as -5.11% (inactive).
With `O=C(O)c1ccc(N2C(=O)/C(=C/C=C/c3ccccc3)SC2=S)cc1` the inhibition was -0.2% (inactive).
With `CN1/C(=C\C=C2C(=O)NC(=S)NC2=O)C(C)(C)c2ccccc21` the inhibition was 6.82% (inactive).
With `Cc1ccc(N2C(=O)NC(=O)/C(=C\C=C\c3ccco3)C2=O)cc1` the inhibition was -8.27% (inactive).
In the case of `O=C1CC(N2C(=O)/C(=C/C=C/c3ccccc3)SC2=S)C(=O)N1c1ccccc1` (configuration not stated), the inhibition is reported as 7.39% (inactive).
In the case of `CCOC(=O)CC1=NN(c2ccccc2)C(=O)/C1=C\c1ccc(OC)cc1OC`, the inhibition is reported as 17.9% (inactive).
With `CN1/C(=C\C=C2C(=O)NC(=O)NC2=O)C(C)(C)c2ccccc21` the inhibition was -3.94% (inactive).
For `Cc1ccc(S(=O)(=O)CCC(=O)OC2CC(C)OC2=O)cc1` (configuration not stated), the inhibition was -7.36% (inactive).
In the case of `C=CCOc1ccc(Br)cc1/C=C1\NC(=S)N(C(C)=O)C1=O`, the inhibition is reported as 5.35% (inactive).
In the case of `O=C(O)CP(=O)(c1ccccc1)c1ccccc1`, the inhibition is reported as -20.8% (inactive).
With `O=C(NC1CC1)C1CSC(c2cccnc2)=N1` (configuration not stated) the inhibition was -5.68% (inactive).
For `COC(=O)CNC(=O)CNC(=O)c1nn(-c2ccc(OC)c(Cl)c2)c(=O)c2ccccc12`, the inhibition was -9.13% (inactive).
With `Cc1ccc(S(=O)(=O)c2nc(NCCN(C)C)sc2Cl)cc1` the inhibition was 3.06% (inactive).
In the case of `CCOC(=O)C1=C(C(=O)OCC)N(Cc2ccccc2)CCC1=O`, the inhibition is reported as -3.47% (inactive).
In the case of `Cc1ccc(/C=N/NC(=O)C(C)NC(=O)c2ccccc2)cc1` (configuration not stated), the inhibition is reported as -0.33% (inactive).
For `CCC(C)NC(=O)CSc1nc2ccccc2c(=O)n1-c1c(C)n(C)n(-c2ccccc2)c1=O` (configuration not stated), the inhibition was -0.57% (inactive).
For `Fc1ccccc1CSc1nnc(-c2cnccn2)n1Cc1ccco1`, the inhibition was -1.61% (inactive).
In the case of `O=C(NCCc1ccccc1)c1cc(-c2ccccc2)c(N2CCOCC2)s1`, the inhibition is reported as 1.49% (inactive).
In the case of `CCCNC(=O)c1cc(-c2ccccc2)c(N2CCCCC2)s1`, the inhibition is reported as -16.7% (inactive).
For `Cc1[nH]c2ccccc2c1/C=N/NC(N)=S`, the inhibition was 5.2% (inactive).
For `Cn1cc(/C=N/NC(N)=S)c2ccccc21`, the inhibition was -12.5% (inactive).
For `CC(=O)n1cc(/C=N/NC(N)=S)c2ccccc21`, the inhibition was -5.48% (inactive).
In the case of `NC(=S)N/N=C/c1c(O)ccc2ccccc12`, the inhibition is reported as -3.38% (inactive).
With `NC(=S)N/N=C\c1c2ccccc2cc2ccccc12` the inhibition was 8.41% (inactive).
For `CNc1cccnc1C=NNC(N)=S`, the inhibition was 17.7% (inactive).
With `O=C(Nc1ccccc1)c1ccc(S(=O)(=O)NCc2cccnc2)cc1` the inhibition was 10.4% (inactive).
With `CCn1c(SCC(=O)Nc2nc(-c3ccccc3)cs2)nc2c1c(=O)n(C)c(=O)n2C` the inhibition was 4.76% (inactive).
